# Experimental data from the supplement of paper PMC4466140.
# Key:
# Experiment in all cases: SPOT peptide array binding signal intensity (averaged, normalized) (arbitrary units (background-subtracted, floor 0; scale differs between SH3 domains)); higher = stronger binding of the SH3 domain to the peptide
# AgAbp1 = molecular target: AgAbp1
# Outline: (§1)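 Peptides were synthetic 15-mers on cellulose membranes, with every cysteine replaced by serine. They were incubated overnight at 4°C with GST-SH3 domains from four yeast species at 10 μg/ml in TBS-based blocking buffer. Binding signal, the replicate-averaged normalized and background-subtracted spot intensity, is in arbitrary units that differ between domains.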
# AgBbc1 = molecular target: AgBbc1
# Outline: as §1
# AgBem1-D1 = molecular target: AgBem1-D1
# Outline: as §1
# AgBzz1-D1 = molecular target: AgBzz1-D1
# Outline: as §1
# AgBzz1-D2 = molecular target: AgBzz1-D2
# Outline: as §1
# AgCyk3 = molecular target: AgCyk3
# Outline: as §1
# AgFus1 = molecular target: AgFus1
# Outline: as §1
# AgHof1 = molecular target: AgHof1
# Outline: as §1
# AgHse1 = molecular target: AgHse1
# Outline: as §1
# AgLsb1 = molecular target: AgLsb1
# Outline: as §1
# AgLsb4 = molecular target: AgLsb4
# Outline: as §1
# AgMyo5 = molecular target: AgMyo5
# Outline: as §1
# AgNbp2 = molecular target: AgNbp2
# Outline: as §1
# AgRvs167 = molecular target: AgRvs167
# Outline: as §1
# AgSho1 = molecular target: AgSho1
# Outline: as §1
# AgSla1-D1-D2 = molecular target: AgSla1-D1-D2
# Outline: as §1
# AgSla1-D3 = molecular target: AgSla1-D3
# Outline: as §1
# CaAbp1-D1 = molecular target: CaAbp1-D1
# Outline: as §1
# CaAbp1-D2 = molecular target: CaAbp1-D2
# Outline: as §1
# CaBbc1 = molecular target: CaBbc1
# Outline: as §1
# CaBem1-D1 = molecular target: CaBem1-D1
# Outline: as §1
# CaBzz1-D1 = molecular target: CaBzz1-D1
# Outline: as §1
# CaBzz1-D2 = molecular target: CaBzz1-D2
# Outline: as §1
# CaCyk3 = molecular target: CaCyk3
# Outline: as §1
# CaFus1 = molecular target: CaFus1
# Outline: as §1
# CaHof1 = molecular target: CaHof1
# Outline: as §1
# CaHse1 = molecular target: CaHse1
# Outline: as §1
# CaLsb1 = molecular target: CaLsb1
# Outline: as §1
# CaLsb4 = molecular target: CaLsb4
# Outline: as §1
# CaMyo5 = molecular target: CaMyo5
# Outline: as §1
# SpBzz1-D2 = molecular target: SpBzz1-D2
# Outline: as §1
# SpCyk3 = molecular target: SpCyk3
# Outline: as §1
# SpHof1 = molecular target: SpHof1
# Outline: as §1
# SpHof1-2 = molecular target: SpHof1-2
# Outline: as §1
# SpHof1-3 = molecular target: SpHof1-3
# Outline: as §1
# SpHse1 = molecular target: SpHse1
# Outline: as §1
# SpLsb1 = molecular target: SpLsb1
# Outline: as §1
# SpLsb4 = molecular target: SpLsb4
# Outline: as §1
# SpMyo1 = molecular target: SpMyo1
# Outline: as §1
# SpNbp2 = molecular target: SpNbp2
# Outline: as §1
# SpPex13 = molecular target: SpPex13
# Outline: as §1
# SpRvs167 = molecular target: SpRvs167
# Outline: as §1
# SpSla1-D1-D2 = molecular target: SpSla1-D1-D2
# Outline: as §1
# SpSla1-D3 = molecular target: SpSla1-D3
# Outline: as §1
# CaNbp2 = molecular target: CaNbp2
# Outline: as §1
# CaRvs167 = molecular target: CaRvs167
# Outline: as §1
# CaRvs167-3 = molecular target: CaRvs167-3
# Outline: as §1
# CaSho1 = molecular target: CaSho1
# Outline: as §1
# CaSla1-D1-D2 = molecular target: CaSla1-D1-D2
# Outline: as §1
# CaSla1-D3 = molecular target: CaSla1-D3
# Outline: as §1
# ScAbp1 = molecular target: ScAbp1
# Outline: as §1
# ScBbc1 = molecular target: ScBbc1
# Outline: as §1
# ScBem1-D1 = molecular target: ScBem1-D1
# Outline: as §1
# ScBzz1-D1 = molecular target: ScBzz1-D1
# Outline: as §1
# ScBzz1-D2 = molecular target: ScBzz1-D2
# Outline: as §1
# ScCyk3 = molecular target: ScCyk3
# Outline: as §1
# ScFus1 = molecular target: ScFus1
# Outline: as §1
# ScHof1 = molecular target: ScHof1
# Outline: as §1
# ScHse1 = molecular target: ScHse1
# Outline: as §1
# ScLsb1 = molecular target: ScLsb1
# Outline: as §1
# ScLsb2 = molecular target: ScLsb2
# Outline: as §1
# ScLsb3 = molecular target: ScLsb3
# Outline: as §1
# ScLsb4 = molecular target: ScLsb4
# Outline: as §1
# ScMyo3 = molecular target: ScMyo3
# Outline: as §1
# ScMyo5 = molecular target: ScMyo5
# Outline: as §1
# ScNbp2 = molecular target: ScNbp2
# Outline: as §1
# ScPex13 = molecular target: ScPex13
# Outline: as §1
# ScRvs167 = molecular target: ScRvs167
# Outline: as §1
# ScSho1 = molecular target: ScSho1
# Outline: as §1
# ScSla1-D1-D2 = molecular target: ScSla1-D1-D2
# Outline: as §1
# ScSla1-D3 = molecular target: ScSla1-D3
# Outline: as §1
# SpAbp1-D1 = molecular target: SpAbp1-D1
# Outline: as §1
# SpBbc1 = molecular target: SpBbc1
# Outline: as §1
# SpBzz1-D1 = molecular target: SpBzz1-D1
# Outline: as §1
binder,measurement,setting,value
VPPPMQPPPIESSNL,SPOT peptide array binding signal intensity,AgAbp1,≤ 0
same,SPOT peptide array binding signal intensity,AgBbc1,2.5
same,SPOT peptide array binding signal intensity,AgBem1-D1,238
same,SPOT peptide array binding signal intensity,AgBzz1-D1,≤ 0
same,SPOT peptide array binding signal intensity,AgBzz1-D2,≤ 0
same,SPOT peptide array binding signal intensity,AgCyk3,0.5
same,SPOT peptide array binding signal intensity,AgFus1,159
same,SPOT peptide array binding signal intensity,AgHof1,0.25
same,SPOT peptide array binding signal intensity,AgHse1,90
same,SPOT peptide array binding signal intensity,AgLsb1,≤ 0
same,SPOT peptide array binding signal intensity,AgLsb4,≤ 0
same,SPOT peptide array binding signal intensity,AgMyo5,102
same,SPOT peptide array binding signal intensity,AgNbp2,98
same,SPOT peptide array binding signal intensity,AgRvs167,≤ 0
same,SPOT peptide array binding signal intensity,AgSho1,67
same,SPOT peptide array binding signal intensity,AgSla1-D1-D2,≤ 0
same,SPOT peptide array binding signal intensity,AgSla1-D3,0.75
same,SPOT peptide array binding signal intensity,CaAbp1-D1,≤ 0
same,SPOT peptide array binding signal intensity,CaAbp1-D2,8
same,SPOT peptide array binding signal intensity,CaBbc1,10.5
same,SPOT peptide array binding signal intensity,CaBem1-D1,26
same,SPOT peptide array binding signal intensity,CaBzz1-D1,35
same,SPOT peptide array binding signal intensity,CaBzz1-D2,8.25
same,SPOT peptide array binding signal intensity,CaCyk3,8
same,SPOT peptide array binding signal intensity,CaFus1,740
same,SPOT peptide array binding signal intensity,CaHof1,≤ 0
same,SPOT peptide array binding signal intensity,CaHse1,68
same,SPOT peptide array binding signal intensity,CaLsb1,0.5
same,SPOT peptide array binding signal intensity,CaLsb4,388
same,SPOT peptide array binding signal intensity,CaMyo5,142
FTLPPPPPPPGLDEL,SPOT peptide array binding signal intensity,SpBzz1-D2,9.25
same,SPOT peptide array binding signal intensity,SpCyk3,≤ 0
same,SPOT peptide array binding signal intensity,SpHof1,2.5
same,SPOT peptide array binding signal intensity,SpHof1-2,1
same,SPOT peptide array binding signal intensity,SpHof1-3,5.75
same,SPOT peptide array binding signal intensity,SpHse1,≤ 0
same,SPOT peptide array binding signal intensity,SpLsb1,≤ 0
same,SPOT peptide array binding signal intensity,SpLsb4,≤ 0
same,SPOT peptide array binding signal intensity,SpMyo1,1110
same,SPOT peptide array binding signal intensity,SpNbp2,≤ 0
same,SPOT peptide array binding signal intensity,SpPex13,≤ 0
same,SPOT peptide array binding signal intensity,SpRvs167,16.7
same,SPOT peptide array binding signal intensity,SpSla1-D1-D2,≤ 0
same,SPOT peptide array binding signal intensity,SpSla1-D3,≤ 0
DLPLPDLPPEPPTEL,SPOT peptide array binding signal intensity,AgAbp1,≤ 0
same,SPOT peptide array binding signal intensity,AgBbc1,≤ 0
same,SPOT peptide array binding signal intensity,AgBem1-D1,≤ 0
same,SPOT peptide array binding signal intensity,AgBzz1-D1,≤ 0
same,SPOT peptide array binding signal intensity,AgBzz1-D2,2
same,SPOT peptide array binding signal intensity,AgCyk3,0.5
same,SPOT peptide array binding signal intensity,AgFus1,≤ 0
same,SPOT peptide array binding signal intensity,AgHof1,54.5
same,SPOT peptide array binding signal intensity,AgHse1,10.5
same,SPOT peptide array binding signal intensity,AgLsb1,≤ 0
same,SPOT peptide array binding signal intensity,AgLsb4,≤ 0
same,SPOT peptide array binding signal intensity,AgMyo5,207
same,SPOT peptide array binding signal intensity,AgNbp2,≤ 0
same,SPOT peptide array binding signal intensity,AgRvs167,≤ 0
same,SPOT peptide array binding signal intensity,AgSho1,≤ 0
same,SPOT peptide array binding signal intensity,AgSla1-D1-D2,2
same,SPOT peptide array binding signal intensity,AgSla1-D3,≤ 0
same,SPOT peptide array binding signal intensity,CaAbp1-D1,≤ 0
same,SPOT peptide array binding signal intensity,CaAbp1-D2,≤ 0
same,SPOT peptide array binding signal intensity,CaBbc1,≤ 0
same,SPOT peptide array binding signal intensity,CaBem1-D1,≤ 0
same,SPOT peptide array binding signal intensity,CaBzz1-D1,≤ 0
same,SPOT peptide array binding signal intensity,CaBzz1-D2,≤ 0
same,SPOT peptide array binding signal intensity,CaCyk3,≤ 0
same,SPOT peptide array binding signal intensity,CaFus1,≤ 0
same,SPOT peptide array binding signal intensity,CaHof1,2.5
same,SPOT peptide array binding signal intensity,CaHse1,1
same,SPOT peptide array binding signal intensity,CaLsb1,0.5
same,SPOT peptide array binding signal intensity,CaLsb4,≤ 0
same,SPOT peptide array binding signal intensity,CaMyo5,0.75
same,SPOT peptide array binding signal intensity,CaNbp2,≤ 0
same,SPOT peptide array binding signal intensity,CaRvs167,0.333
same,SPOT peptide array binding signal intensity,CaRvs167-3,2.5
same,SPOT peptide array binding signal intensity,CaSho1,9.5
same,SPOT peptide array binding signal intensity,CaSla1-D1-D2,≤ 0
same,SPOT peptide array binding signal intensity,CaSla1-D3,≤ 0
same,SPOT peptide array binding signal intensity,ScAbp1,4
same,SPOT peptide array binding signal intensity,ScBbc1,2.75
same,SPOT peptide array binding signal intensity,ScBem1-D1,≤ 0
same,SPOT peptide array binding signal intensity,ScBzz1-D1,2
same,SPOT peptide array binding signal intensity,ScBzz1-D2,2
same,SPOT peptide array binding signal intensity,ScCyk3,2
same,SPOT peptide array binding signal intensity,ScFus1,≤ 0
same,SPOT peptide array binding signal intensity,ScHof1,206
same,SPOT peptide array binding signal intensity,ScHse1,≤ 0
same,SPOT peptide array binding signal intensity,ScLsb1,≤ 0
same,SPOT peptide array binding signal intensity,ScLsb2,≤ 0
same,SPOT peptide array binding signal intensity,ScLsb3,≤ 0
same,SPOT peptide array binding signal intensity,ScLsb4,≤ 0
same,SPOT peptide array binding signal intensity,ScMyo3,384
same,SPOT peptide array binding signal intensity,ScMyo5,646
same,SPOT peptide array binding signal intensity,ScNbp2,≤ 0
same,SPOT peptide array binding signal intensity,ScPex13,≤ 0
same,SPOT peptide array binding signal intensity,ScRvs167,≤ 0
same,SPOT peptide array binding signal intensity,ScSho1,≤ 0
same,SPOT peptide array binding signal intensity,ScSla1-D1-D2,≤ 0
same,SPOT peptide array binding signal intensity,ScSla1-D3,≤ 0
same,SPOT peptide array binding signal intensity,SpAbp1-D1,≤ 0
same,SPOT peptide array binding signal intensity,SpBbc1,≤ 0
same,SPOT peptide array binding signal intensity,SpBzz1-D1,≤ 0
same,SPOT peptide array binding signal intensity,SpBzz1-D2,≤ 0
same,SPOT peptide array binding signal intensity,SpCyk3,≤ 0
same,SPOT peptide array binding signal intensity,SpHof1,≤ 0
same,SPOT peptide array binding signal intensity,SpHof1-2,3
same,SPOT peptide array binding signal intensity,SpHof1-3,0.5
same,SPOT peptide array binding signal intensity,SpHse1,≤ 0
same,SPOT peptide array binding signal intensity,SpLsb1,≤ 0
same,SPOT peptide array binding signal intensity,SpLsb4,≤ 0
same,SPOT peptide array binding signal intensity,SpMyo1,328
same,SPOT peptide array binding signal intensity,SpNbp2,≤ 0
same,SPOT peptide array binding signal intensity,SpPex13,≤ 0
same,SPOT peptide array binding signal intensity,SpRvs167,≤ 0
same,SPOT peptide array binding signal intensity,SpSla1-D1-D2,≤ 0
same,SPOT peptide array binding signal intensity,SpSla1-D3,≤ 0
